Laboratory results reported in PubChem BioAssay AID1159580 (chemical genetic matrix, 2015).
Among all 5,500 compounds or so, about 2,000 (36%) were called active. Not shown: some 18% with an inconclusive outcome. No stated cut-off is given here; in the data, active means normalized growth mostly below about 0.91 (no sharp cut-off); inconclusive means no clear call, values can overlap the other calls; inactive means mostly above about 0.92. The list shows a part of the results.

Test: chemical genetic growth profiling, strain panel (AID 1159580);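 further: tested at 20 µM; growth read once vehicle control cultures reached saturation at 30 °C; 1 = growth at the plate median or of vehicle wells; lower values mean less growth of the strain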
Conditions: growth OD

Measured: normalized growth

CCCCc1nc(Cl)c(CO)n1Cc1ccc(-c2ccccc2-c2nn[nH]n2)cc1
inactive: S. cerevisiae deletion strains, locus YJR075W, strain HOC1, hits give low values 0.999 | S. cerevisiae deletion strains, locus YKL009W, strain mrt4, hits give low values 0.985 | S. cerevisiae deletion strains, locus YKL068W, hits give low values 0.997 | S. cerevisiae deletion strains, locus YKL085W, strain MDH1 (second series), hits give low values 0.992 | S. cerevisiae deletion strains, locus YKL085W, strain MDH1, hits give low values 0.992 | S. cerevisiae deletion strains, locus YKL160W, strain elf1, hits give low values 0.991 | S. cerevisiae deletion strains, locus YKL190W, strain CNB1, hits give low values 1.01 | S. cerevisiae deletion strains, locus YKR001C, strain vps1, hits give low values 0.99 | S. cerevisiae deletion strains, locus YKR026C, strain gcn3, hits give low values 0.988 | S. cerevisiae deletion strains, locus YKR091W, strain srl3, hits give low values 0.991 | S. cerevisiae deletion strains, locus YLL001W, strain dnm1, hits give low values 0.98 | S. cerevisiae deletion strains, locus YLL026W, hits give low values 0.992 | S. cerevisiae deletion strains, locus YLL041C, strain sdh2, hits give low values 0.992 | S. cerevisiae deletion strains, locus YLR027C, strain aat2, hits give low values 0.993 | S. cerevisiae deletion strains, locus YLR039C, strain RIC1, hits give low values 1.02 | S. cerevisiae deletion strains, locus YLR058C, strain SHM2, hits give low values 0.997 | S. cerevisiae deletion strains, locus YLR102C, strain apc9, hits give low values 0.994 | S. cerevisiae deletion strains, locus YLR113W, strain HOG1, hits give low values 1.01 | S. cerevisiae deletion strains, locus YLR221C, strain rsa3, hits give low values 0.987 | S. cerevisiae deletion strains, locus YLR258W, strain gsy2, hits give low values 0.998 | S. cerevisiae deletion strains, locus YLR262C, strain YPT6 (second series), hits give low values 0.995 | S. cerevisiae deletion strains, locus YLR262C, strain YPT6, hits give low values 1.04 | S. cerevisiae deletion strains, locus YLR268W, strain sec22, hits give low values 0.999 | S. cerevisiae deletion strains, locus YLR320W, strain mms22, hits give low values 0.985 | S. cerevisiae deletion strains, locus YLR330W, strain CHS5, hits give low values 1.01 | S. cerevisiae deletion strains, locus YLR342W, strain FKS1 (second series), hits give low values 0.997 | S. cerevisiae deletion strains, locus YLR342W, strain FKS1, hits give low values 1.01 | S. cerevisiae deletion strains, locus YLR357W, strain rsc2, hits give low values 0.993 | S. cerevisiae deletion strains, locus YLR370C, strain arc18, hits give low values 0.987 | S. cerevisiae deletion strains, locus YLR371W, strain rom2, hits give low values 0.997 | S. cerevisiae deletion strains, locus YLR384C, strain iki3, hits give low values 0.974 | S. cerevisiae deletion strains, locus YLR418C, strain cdc73, hits give low values 1 | S. cerevisiae deletion strains, locus YML016C, strain PPZ1, hits give low values 1 | S. cerevisiae deletion strains, locus YML032C, strain rad52, hits give low values 1 | S. cerevisiae deletion strains, locus YML120C, strain ndi1, hits give low values 0.981 | S. cerevisiae deletion strains, locus YML124C, strain tub3, hits give low values 0.997 | S. cerevisiae deletion strains, locus YMR058W, strain fet3, hits give low values 1 | S. cerevisiae deletion strains, locus YMR078C, strain ctf18, hits give low values 0.999 | S. cerevisiae deletion strains, locus YMR125W, strain sto1, hits give low values 0.982 | S. cerevisiae deletion strains, locus YMR129W, hits give low values 0.994 | S. cerevisiae deletion strains, locus YMR205C, strain PFK2, hits give low values 0.998 | S. cerevisiae deletion strains, locus YMR223W, strain ubp8, hits give low values 1 | S. cerevisiae deletion strains, locus YMR231W, strain pep5, hits give low values 0.982 | S. cerevisiae deletion strains, locus YMR263W, strain SAP30, hits give low values 1.02 | S. cerevisiae deletion strains, locus YMR307W, strain GAS1, hits give low values 0.911 | S. cerevisiae deletion strains, locus YNL067W, strain RPL9B, hits give low values 1.02 | S. cerevisiae deletion strains, locus YNL071W, strain lat1, hits give low values 1 | S. cerevisiae deletion strains, locus YNL128W, strain TEP1, hits give low values 1.01 | S. cerevisiae deletion strains, locus YNL153C, strain GIM3, hits give low values 1.01 | S. cerevisiae deletion strains, locus YNL183C, strain NPR1, hits give low values 1.01 | S. cerevisiae deletion strains, locus YNL209W, strain ssb2, hits give low values 0.979 | S. cerevisiae deletion strains, locus YNL233W, strain BNI4, hits give low values 1.02 | S. cerevisiae deletion strains, locus YNL248C, strain rpa49, hits give low values 0.996 | S. cerevisiae deletion strains, locus YNL250W, strain rad50, hits give low values 0.993 | S. cerevisiae deletion strains, locus YNL271C, strain bni1, hits give low values 0.995 | S. cerevisiae deletion strains, locus YNL298W, strain CLA4, hits give low values 0.989 | S. cerevisiae deletion strains, locus YNL307C, strain MCK1, hits give low values 1.02 | S. cerevisiae deletion strains, locus YNL322C, strain KRE1 (second series), hits give low values 0.971 | S. cerevisiae deletion strains, locus YNL322C, strain KRE1, hits give low values 1.01 | S. cerevisiae deletion strains, locus YNR049C, strain mso1, hits give low values 0.985 | S. cerevisiae deletion strains, locus YNR052C, strain pop2, hits give low values 0.99 | S. cerevisiae deletion strains, locus YOL006C, strain TOP1, hits give low values 1.04 | S. cerevisiae deletion strains, locus YOL012C, strain htz1 0.901 | S. cerevisiae deletion strains, locus YOL147C, strain pex11, hits give low values 1 | S. cerevisiae deletion strains, locus YOR001W, strain rrp6, hits give low values 0.978 | S. cerevisiae deletion strains, locus YOR061W, strain CKA2, hits give low values 1.01 | S. cerevisiae deletion strains, locus YOR069W, strain VPS5, hits give low values 1 | S. cerevisiae deletion strains, locus YOR070C, strain gyp1, hits give low values 0.986 | S. cerevisiae deletion strains, locus YOR080W, strain dia2, hits give low values 0.978 | S. cerevisiae deletion strains, locus YOR083W, strain WHI5, hits give low values 0.981 | S. cerevisiae deletion strains, locus YOR106W, strain vam3, hits give low values 1 | S. cerevisiae deletion strains, locus YOR136W, strain idh2, hits give low values 1 | S. cerevisiae deletion strains, locus YOR144C, strain elg1, hits give low values 1 | S. cerevisiae deletion strains, locus YOR184W, strain ser1, hits give low values 1 | S. cerevisiae deletion strains, locus YOR231W, strain MKK1, hits give low values 0.965 | S. cerevisiae deletion strains, locus YOR265W, strain rbl2, hits give low values 0.999 | S. cerevisiae deletion strains, locus YOR270C, strain vph1, hits give low values 0.97 | S. cerevisiae deletion strains, locus YOR290C, strain snf2, hits give low values 1 | S. cerevisiae deletion strains, locus YOR316C, strain cot1, hits give low values 0.999 | S. cerevisiae deletion strains, locus YPL051W, strain arl3, hits give low values 0.99 | S. cerevisiae deletion strains, locus YPL055C, strain LGE1, hits give low values 1.01 | S. cerevisiae deletion strains, locus YPL078C, strain atp4, hits give low values 0.985 | S. cerevisiae deletion strains, locus YPL106C, strain sse1, hits give low values 0.964 | S. cerevisiae deletion strains, locus YPL240C, strain hsp82, hits give low values 1.02 | S. cerevisiae deletion strains, locus YPL241C, strain CIN2, hits give low values 1.01 | S. cerevisiae deletion strains, locus YPL256C, strain CLN2, hits give low values 0.967 | S. cerevisiae deletion strains, locus YPR119W, strain clb2, hits give low values 0.995 | S. cerevisiae deletion strains, locus YPR141C, strain kar3, hits give low values 1 | S. cerevisiae deletion strains, locus YPR163C, strain tif3, hits give low values 1.01 | S. cerevisiae deletion strains, locus YPR167C, strain met16, hits give low values 0.998 | S. cerevisiae deletion strains, strain wtn01, hits give low values 0.989 | S. cerevisiae strains, strain wild type, hits give low values 1.01
